About 31,000 (8.9%) of roughly 350,000 compounds were called active. Inconclusive results (about 15%) are left out. Calls follow the shape of the dose curve; as a rule, active = well fitted inhibition curve with a large enough effect; inconclusive = small, poorly fitted or top-dose-only effect; inactive = no such curve, though single readings can be large or run the other way. Only a selection was taken, and actives are over-represented in it overall. Some compounds were tested as several samples or in several runs, with calls that do not always agree.
% is scaled to controls: 0 for no effect and ±100 for the full control effect; potency is read from the fitted curve at half-maximal effect.

Sequence of Histone-lysine N-methyltransferase EHMT2 (Homo sapiens) (Q96KQ7 913-1193 limits assumed): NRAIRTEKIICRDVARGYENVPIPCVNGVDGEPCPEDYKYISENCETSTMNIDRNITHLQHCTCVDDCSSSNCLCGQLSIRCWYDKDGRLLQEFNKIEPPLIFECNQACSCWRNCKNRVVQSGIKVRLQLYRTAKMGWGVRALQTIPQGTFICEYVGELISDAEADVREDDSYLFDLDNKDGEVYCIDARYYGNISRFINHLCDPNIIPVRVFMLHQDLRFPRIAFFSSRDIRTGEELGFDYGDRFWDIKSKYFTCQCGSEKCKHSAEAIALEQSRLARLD

This test addresses Histone-lysine N-methyltransferase EHMT2 (Homo sapiens) (UniProt Q96KQ7). Nature of the test: qHTS Assay for Inhibitors of Histone Lysine Methyltransferase G9a. Also: nearly all actives have a fitted effect of over 75% in size. The note with it: G9a H3K9 monomethylation, AlphaScreen, 2 h; series mostly up to 59 µM; activity, negative = inhibition: at the top concentration. The procedure, abridged: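 G9a (20 nM) preincubated 15 min RT with compounds, then 500 nM biotinylated H3K9 peptide and 20 uM SAM added; 2 h RT reaction. Monomethyl-H3K9 product detected by AlphaScreen with anti-H3K9me1 antibody, streptavidin donor and anti-rabbit IgG acceptor beads.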
(In general: qHTS replaces the single test concentration by a dilution series.)
Turning to `COc1ccc2c(CC(=O)OCC(=O)Nc3ccccc3[N+](=O)[O-])coc2c1`, the Potency is 11.2 µM (active).

For `Cc1ccc2nc(SCC(=O)Nc3cccc4ccccc34)nc(=O)n2c1`, the “activity, negative = inhibition” value is -26.2% [at 102 µM] (inactive). `O=C(CCn1c(=O)[nH]c2ccccc2c1=O)NCCCN1CCN(c2cccc(Cl)c2)CC1`: the “activity, negative = inhibition” value is -3.86% (inactive). Same read-out and setting: to `Cc1csc(=O)n1CC(=O)OCC(=O)N(CC(C)C)c1c(N)n(Cc2ccccc2)c(=O)[nH]c1=O` belongs 6.53% [at 102 µM] (inactive); to `COc1ccc(NC(=O)c2ccc3nc(C(C)C)oc3c2)cc1OC`, -4.62% (inactive). Take `CC1=C(C)CC2C(=O)N(c3cccc4ccccc34)C(=O)C2C1` (centres undefined): the Potency is 7.94 µM (active). Regarding `Cc1ccc2sc(N(Cc3cccnc3)C(=O)C3COc4ccccc4O3)nc2c1C` (centres undefined), the “activity, negative = inhibition” value was -4.67% (inactive). As for `CCOC(=O)c1c(NC(=S)Nc2ccccc2C)sc2c1CCC2`, the “activity, negative = inhibition” value was 38.7% (inactive). Consider `CCC(c1nnnn1C1CCCC1)N1CCN(C(=O)c2ccco2)CC1` (centres undefined), for which the Potency is 17.8 µM (active). `O=C(/C=C/Nc1ccc(S(=O)(=O)Nc2cnc3ccccc3n2)cc1)c1cccnc1`: the Potency is 70.8 µM (active). Regarding `CCOc1ccc(C(=O)CCC(=O)NC2=NCCS2)cc1`, the activity, negative = inhibition is 2.24% [at 0.501 µM] (inactive). The same measure, in the same setting: to `Cc1ccc2c(CN3CCN(S(=O)(=O)c4ccccc4C(F)(F)F)CC3)cc(=O)oc2c1` belongs -13.1% [at 12.7 µM] (inactive). Take `Cc1ccc(NC(=O)c2cc(-c3ccc(C)o3)nc3ccccc23)nc1`: the Potency is 2.24 µM (active).

For the compound `O=C(NCCN1CCOCC1)c1cccc(S(=O)(=O)Nc2ccc(F)cc2)c1`, the activity, negative = inhibition was 8.8% [at 12.7 µM] (inactive). Take `CCNC(=O)CSc1nc(-c2ccccc2)cs1`: the “activity, negative = inhibition” value was -2.39% [at 102 µM] (inactive). Regarding `COc1ccc(CNC(=O)C2CCN(C(=O)c3ccco3)CC2)cc1`, the “activity, negative = inhibition” value is 16.9% [at 102 µM] (inactive). In the case of `CC(=O)c1c(C)oc2ccc(NS(=O)(=O)c3ccc(C(=O)O)cc3)cc12`, the “activity, negative = inhibition” value was 1.03% (inactive). As to `COc1ccc(NC(=O)CSc2nc(N)c(-c3ccccc3)c(=O)[nH]2)cc1`, the Potency entry was “inactive”. Take `O=C(Nc1ccc(Oc2ccccc2)cc1)C1CCN(S(=O)(=O)c2ccc(Cl)cc2)CC1`: the “activity, negative = inhibition” value is 4.44% (inactive). Take `COc1ccc2c(c1)c(=O)c(S(=O)(=O)c1ccc(F)cc1)cn2CC(=O)Nc1ccc(C)cc1C`: the “activity, negative = inhibition” value was -0.892% (inactive). Consider `Nc1ccc2c3c(cccc13)C(=O)NC2=O`, for which the “activity, negative = inhibition” value is 29.3% [at 12.7 µM] (inactive). As to `CCN(CC(=O)Nc1ccc(NC(C)=O)cc1)C(=O)CSC(=S)N1CCCC1`, the “activity, negative = inhibition” value was -6.65% [at 12.7 µM] (inactive). For the compound `COc1ccc(CNC(=O)CSc2nc3ccccc3nc2Cc2ccccc2)cc1`, the “activity, negative = inhibition” value was 1.61% (inactive).

Turning to `COc1ccccc1Nc1nnc(SC(C)C(=O)NC2CC2)s1` (centres undefined), the “activity, negative = inhibition” value was -13.1% [at 12.7 µM] (inactive).

In the case of `COc1ccc(S(=O)(=O)N2CCOCC2)cc1NC(=O)COc1ccccc1`, the Potency is 12.6 µM (active). As to `Cc1cc(CN(C)C(=O)c2cc(COc3ccc(C)c(C)c3)on2)n[nH]1`, the “activity, negative = inhibition” value was 25.5% [at 102 µM] (inactive). For the compound `O=C(c1ccc(OC2CCN(Cc3ccccn3)CC2)cc1)N1CCCCCC1`, the “activity, negative = inhibition” value is 8.07% [at 102 µM] (inactive). Regarding `Cc1ccccc1CN1CCC(CNC(=O)c2cc3ccc4cccnc4c3[nH]2)CC1`, the “activity, negative = inhibition” value is -2.49% (inactive).

As for `COC(=O)c1ccc(NC(=O)CSc2nnc(C3CC3)n2C)cc1`, the “activity, negative = inhibition” value is 18.2% [at 102 µM] (inactive). Same read-out and setting: the same measure for `CC1CC(C)CN(CCOc2cccc3ccccc23)C1` (centres undefined): 17.4% [at 2.33 µM] (inactive).

As to `O=C(NCCCN1CCOCC1)c1ccc([N+](=O)[O-])cc1[N+](=O)[O-]`, the “activity, negative = inhibition” value was -1.45% (inactive). As to `Cc1ccc(C(=O)CSc2nc(-c3ccccc3)nc3c2CCCC3)c(C)c1`, the “activity, negative = inhibition” value was 19.5% (inactive). Regarding `CSCCC(NC(=O)COc1ccccc1)C(=O)OCCOc1ccc(F)cc1` (centres undefined), the activity, negative = inhibition is -5.75% [at 102 µM] (inactive). Regarding `COc1cccc(C2=CC(=O)C[C@H](c3ccc(OC)c(OC)c3)C2)c1`, the activity, negative = inhibition is -2.09% [at 2.33 µM] (inactive). On to `CN(C)c1ccnc2sc3c(=O)n(Cc4ccccc4)cnc3c12`, for which the “activity, negative = inhibition” value is 26.4% [at 0.501 µM] (inactive).

Take `COc1ccc(CNC(=O)COC(=O)CCS(=O)(=O)c2ccc(C)cc2)cc1OC`: the activity, negative = inhibition was 8.78% [at 102 µM] (inactive). As for `Cc1ccc(-n2nc(-c3ccco3)cc2C(=O)NCc2cccnc2)cc1`, the Potency is 2.51 µM (active). Turning to `CCCCC(CC)CNC(=O)C1CCN(S(=O)(=O)c2cccc3nsnc23)CC1` (centres undefined), the “activity, negative = inhibition” value is 3.29% (inactive).

`Fc1ccc(CSc2nc(NCc3ccccc3)c3ccccc3n2)cc1`: the “activity, negative = inhibition” value was 1.81% (inactive). In the case of `CCN(C(=O)Cn1cc(S(=O)(=O)N2CCN(c3ccccc3F)CC2)c2ccccc2c1=O)c1ccc(C)c(C)c1`, the “activity, negative = inhibition” value was -32.2% (inactive). Regarding `CCOC(=O)N1CCN(Cc2nc(Cc3cccc(C(F)(F)F)c3)no2)CC1`, the activity, negative = inhibition is 0.109% [at 102 µM] (inactive). Consider `CN(C(=O)CSc1nncc2ccccc12)C1CCCCC1`, for which the Potency was 50.1 µM (active). Regarding `Cc1cccc(C(C)C)c1NC(=O)COC(=O)C1CC(=O)N(Cc2ccccc2)C1` (centres undefined), the activity, negative = inhibition was 7.15% [at 0.501 µM] (inactive).

Turning to `CCC(=O)N1CCc2cc(S(=O)(=O)NC(Cc3ccccc3)C(=O)NCc3ccccc3)ccc21` (centres undefined), the “activity, negative = inhibition” value is 1.47% (inactive). On the same count and under the same terms, to `Cc1ccc(C)c(NC(=O)COC(=O)CSc2ccccc2)c1` belongs 0.0476% [at 12.7 µM] (inactive).

For the compound `O=c1cc(-c2ccccc2)[nH]c2nc(Cl)ccc12`, the Potency is 20 µM (active) and the activity, negative = inhibition was 48.3% [at 12.7 µM] (inactive). Turning to `Cc1cc(NC(=O)COc2ccccc2C#N)no1`, the “activity, negative = inhibition” value was 14.3% (inactive). Consider `Cc1nc2nc3c(cn2n1)C(=O)CC(c1ccccc1)C3` (centres undefined), for which the Potency is 56.2 µM (active).

Source of the values: PubChem BioAssay AID504332 (National Center for Advancing Translational Sciences (NCATS), 2011).
